Measured values: PubChem BioAssay (NCI)
Compounds without any hit were thinned out: in the full panel of roughly 79,000, 15% have a hit. Cut-off read from the data, not from the text of the source: active = growth inhibition above about 70%; inactive = the rest.

What was measured:
[1] = NCI Yeast Anticancer Drug Screen. Data for the rad50 strain (AID 155);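 note: 0% = growth of vehicle-only cultures of the same strain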; settings: S. cerevisiae rad50 strain growth inhibition, active compounds read high; at 50.0 µM unless noted
In short: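 Inhibition values express reduced yeast growth in compound-treated cultures relative to vehicle-treated controls.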

[2] = NCI Yeast Anticancer Drug Screen. Data for the mec2-1 strain (AID 157); settings: S. cerevisiae mec2-1 strain, active compounds read high; at 50.0 µM unless noted
In short: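 Using mec2-1 yeast: add compound, measure growth, express inhibition versus vehicle-treated cultures.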

[3] = NCI Yeast Anticancer Drug Screen. Data for the sgs1 mgt1 strain (AID 161);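 note: 0% = growth of cultures given vehicle only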; settings: S. cerevisiae sgs1 mgt1 strain, active compounds read high; at 50.0 µM unless noted
In short: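 Growth of a repair-deficient yeast mutant was monitored after compound treatment and expressed as inhibition relative to vehicle-treated cultures.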

[4] = NCI Yeast Anticancer Drug Screen. Data for the cln2 rad14 strain (AID 165);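 note: 0% = growth equal to vehicle treated cultures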; settings: S. cerevisiae cln2 rad14 strain, active compounds read high; at 50.0 µM unless noted
In short: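 Yeast strain cln2 rad14, bearing defects in cell cycle control and DNA repair, serves as the test system; values reflect growth inhibition compared with vehicle.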

[5] = NCI Yeast Anticancer Drug Screen. Data for the bub3 strain (AID 167); settings: S. cerevisiae bub3 mutant strain, active compounds read high; at 50.0 µM unless noted
In short: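 Steps: expose the mutant yeast strain to compound; grow alongside vehicle-treated cultures; measure growth; express inhibition against the vehicle cultures.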

[6] = NCI Yeast Anticancer Drug Screen. Data for the mlh1 rad18 strain (AID 175); settings: S. cerevisiae mlh1 rad18 strain growth inhibition, active compounds read high; at 50.0 µM unless noted
In short: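 Steps: expose repair-defective yeast to compound; measure growth; express inhibition against vehicle-treated controls.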

Measured: growth inhibition

COc1ccc2c(c1)c(CC(=O)O)c(C)n2Cc1ccccc1
inactive: [1] -13.7% | [2] -16% | [3] -13.7% | [4] -14.8% | [5] 17.4% | [6] -7.65%

CC(=O)Nc1c(C)cc([N+](=O)[O-])c2ccccc12
inactive: [1] -0.7% | [2] -2.45% | [3] -14.9% | [4] -9.45% | [5] 8.05% | [6] -13.3%

CCOC(=O)C1Oc2ccc([N+](=O)[O-])cc2C1(C)O (stereo unspecified)
inactive: [1] -1.15% | [2] 0.75% | [3] -6.85% | [4] 22.6% | [5] 1.85% | [6] -4.45%

CC(C)CC1N=C(NN=C(CCl)CCl)OP1(=O)NCCCCCCNP1(=O)OC(NN=C(CCl)CCl)=NC1CC(C)C (stereo unspecified)
inactive: [1] 13.4% | [2] 5.05% | [3] 2.95% | [4] 4.75% | [5] 24.8% | [6] 37.6%

O=C(CCC/C(CC(=O)c1ccc(Br)cc1)=N\O)Nc1ccccc1
inactive: [1] 52.9% | [2] 25.8% | [3] 17.8% | [4] 19.6% | [5] 28.7% | [6] 25.7%

CC(=O)CC(=O)ON(C)C(=O)Cc1ccccc1
inactive: [1] 29.6% | [2] 15.2% | [3] -2.75% | [4] -4.4% | [5] -6.1% | [6] -8.35%

CCCSc1nn2cc(NC(=O)OC)nc2s1
inactive: [1] -13.5% | [2] -8.7% | [3] -3.75% | [4] -24.5% | [5] 7.05% | [6] -6.5%

Cc1ccc(C(=O)NNC(=O)c2ccc(C)cc2)cc1
inactive: [1] -10.5% | [2] -18.4% | [3] -11.1% | [4] 2.8% | [5] -10.9% | [6] -5.15%

CC1(c2ccccc2)CC/C(=C/c2ccccc2)C1=O (stereo unspecified)
inactive: [1] -5.4% | [2] 10.1% | [3] 25.9% | [4] -43.5% | [5] 33.3% | [6] 18.3%

CCN(CC)C/C(C)=C(/c1ccccc1)c1ccccc1S(N)(=O)=O
inactive: [1] 5.8% | [2] 4.15% | [3] -1.5% | [4] -30.6% | [5] 1.15% | [6] 9.65%

CC1(C)OC(CI)C(COS(C)(=O)=O)O1 (stereo unspecified)
inactive: [1] 3.7% | [2] 3.2% | [3] 3.7% | [4] -25.2% | [5] -11.3% | [6] -2.25%

CCCCCCCCCCCCCCCCCn1nnnc1N
inactive: [1] -8.3% | [2] 11.6% | [3] -7.3% | [4] -9.95% | [5] -12.3% | [6] -11.4%

Cc1ccc2oc3c(ccc(=O)n3C)c(=O)c2c1
inactive: [1] 28.6% | [2] 7.1% | [3] -17.6% | [4] -22.1% | [5] -35.5% | [6] -59.3%

O=C(O)/C=C/c1ccc(OS(=O)(=O)O)cc1
inactive: [1] -12.6% | [2] -31.4% | [3] -14.9% | [4] 7.8% | [5] -9.8% | [6] -7.4%

COCCOC(=O)COc1ccccc1
inactive: [1] 22.1% | [2] 23% | [3] 16.2% | [4] 3.5% | [5] -8% | [6] -1.15%

O=C(c1ccccc1)C(C(Nc1ccccc1)c1ccccc1)N1CCOCC1 (stereo unspecified)
inactive: [1] 6.65% | [2] -5% | [3] -16% | [4] -47.3% | [5] 27.4% | [6] 22.6%

c1ccc2nc3c(cc2c1)NCC3
inactive: [1] -2.3% | [2] 5.15% | [3] -14.4% | [4] -22.6% | [5] -8.25% | [6] -20.9%

CC(=O)Nc1ccc(-c2nnc(SCC(=O)Nc3cccc([N+](=O)[O-])c3)o2)cc1
inactive: [1] -2% | [2] 5.15% | [3] 15.6% | [4] -17.5% | [5] -10.7% | [6] 0.4%

CCNC(=O)Nc1cccc(C)n1
inactive: [1] 14.9% | [2] 14.1% | [3] 22.8% | [4] 27.6% | [5] 4.4% | [6] 19.4%

CC1(C)C2CC(C(=O)O)C1C2 (stereo unspecified)
inactive: [1] 2.75% | [2] 5.8% | [3] 2.05% | [4] 3.8% | [5] -10.8% | [6] -19.1%

NC(=S)N/N=C/c1ccc([N+](=O)[O-])s1
inactive: [1] 9.65% | [2] 1.1% | [3] 19.9% | [4] 25.1% | [5] 22% | [6] 32.5%
